{"source": "ChEMBL document CHEMBL1201862", "about": "“PubChem BioAssay data set” (2004)", "note": "Out of some 400,000 compounds screened, about 2,100 (0.53%) were called active. Roughly 14% stayed inconclusive and do not appear here. No rule for the calls is given here. Many of the other results were omitted from the sample, so actives are more common in it than they were.", "data": [{"biological_target": "Ataxin-2 (Homo sapiens) (UniProt Q99700)", "sequence (Q99700 whole entry)": "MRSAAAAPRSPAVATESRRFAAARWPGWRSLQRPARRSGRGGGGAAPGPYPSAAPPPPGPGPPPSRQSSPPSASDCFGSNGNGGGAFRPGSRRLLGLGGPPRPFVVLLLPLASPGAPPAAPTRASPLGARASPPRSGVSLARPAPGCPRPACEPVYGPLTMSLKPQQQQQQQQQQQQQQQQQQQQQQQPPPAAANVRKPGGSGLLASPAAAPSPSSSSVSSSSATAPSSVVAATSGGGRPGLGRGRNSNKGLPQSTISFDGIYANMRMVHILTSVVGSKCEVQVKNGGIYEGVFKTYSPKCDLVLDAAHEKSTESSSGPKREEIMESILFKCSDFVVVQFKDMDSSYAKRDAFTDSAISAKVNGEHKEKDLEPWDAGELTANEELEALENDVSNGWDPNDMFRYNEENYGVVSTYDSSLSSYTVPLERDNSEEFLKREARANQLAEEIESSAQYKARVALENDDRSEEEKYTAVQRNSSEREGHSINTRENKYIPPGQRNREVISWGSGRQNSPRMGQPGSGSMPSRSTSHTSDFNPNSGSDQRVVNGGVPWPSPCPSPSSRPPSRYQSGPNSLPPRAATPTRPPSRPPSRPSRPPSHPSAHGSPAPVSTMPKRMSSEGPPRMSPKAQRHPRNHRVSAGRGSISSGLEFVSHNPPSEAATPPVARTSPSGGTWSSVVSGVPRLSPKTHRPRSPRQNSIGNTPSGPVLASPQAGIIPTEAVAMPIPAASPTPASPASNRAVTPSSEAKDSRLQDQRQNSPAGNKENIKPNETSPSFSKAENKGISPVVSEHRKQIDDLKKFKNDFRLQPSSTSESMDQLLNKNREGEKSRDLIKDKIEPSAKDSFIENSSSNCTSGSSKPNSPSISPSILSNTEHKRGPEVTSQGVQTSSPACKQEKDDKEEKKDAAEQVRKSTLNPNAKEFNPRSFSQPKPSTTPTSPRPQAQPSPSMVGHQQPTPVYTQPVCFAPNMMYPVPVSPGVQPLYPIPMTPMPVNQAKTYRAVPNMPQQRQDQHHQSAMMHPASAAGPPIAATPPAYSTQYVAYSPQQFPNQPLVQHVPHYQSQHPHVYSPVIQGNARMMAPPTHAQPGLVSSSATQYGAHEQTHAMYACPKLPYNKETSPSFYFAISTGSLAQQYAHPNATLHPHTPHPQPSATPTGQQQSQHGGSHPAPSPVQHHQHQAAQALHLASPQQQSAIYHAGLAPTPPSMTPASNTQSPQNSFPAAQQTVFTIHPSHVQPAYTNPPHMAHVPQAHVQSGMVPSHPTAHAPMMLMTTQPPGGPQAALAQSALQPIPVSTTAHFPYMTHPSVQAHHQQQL", "experiment": "qHTS for Inhibitors of ATXN expression.", "assay_type": "functional", "values": [{"smiles": "Cc1c(-c2ccccc2)c(=O)oc2cc(O)ccc12", "Potency": "inactive"}, {"smiles": "CC1CN(C(S)=Nc2ccc(Cl)cc2)CC(C)O1", "note": "(stereo not given)", "Potency": "inactive"}, {"smiles": "CC(C)=Cc1c(O)n2ccccc2nc1=O", "Potency": "inactive"}, {"smiles": "CCCCNc1c(N)n(CC(C)C)c(=O)[nH]c1=O", "Potency": "inactive"}, {"smiles": "C[C@H](NC(=O)c1[nH]cnc1C(=O)Nc1ccc(CNC(=O)OC(C)(C)C)cc1)C(=O)OCc1ccccc1", "Potency": "39.8 µM (active)"}, {"smiles": "Cc1ccc(-c2[nH]ncc2/C=N/n2c(COc3ccccc3)nc3ccccc3c2=O)cc1", "Potency": "39.8 µM (active)"}, {"smiles": "Cc1ccc(NC(=O)C2CCC(C(C)(C)C)CC2)cc1S(=O)(=O)N1CCOCC1", "note": "(stereo not given)", "Potency": "31.6 µM (active)"}, {"smiles": "O=C(c1ccccc1)c1ccccc1N1C(=O)C=CC1=O", "Potency": "23.8 µM (active)"}, {"smiles": "CCC(=C(c1ccc(OC)cc1)c1ccc(OC)cc1)c1cn(CC(O)CN2CCN(C)CC2)c2ccccc12", "note": "(stereo not given)", "Potency": "39.8 µM (active)"}, {"smiles": "COc1ccccc1NC(=O)CSc1nnc(-c2ccoc2C)o1", "Potency": "inactive"}, {"smiles": "CC(C)CC1C(=O)N(Cc2cn(CCC3OCCO3)nn2)CCS(=O)(=O)N1Cc1ccc(-c2ccc(Cl)c(Cl)c2)cc1", "note": "(stereo not given)", "Potency": "39.8 µM (active)"}, {"smiles": "C=CCS(=O)(=O)c1nc2ccccc2s1", "Potency": "35.5 µM (active)"}, {"smiles": "CCCn1c(=N)c(C(=O)NC2CCCC2)cc2c(=O)n3cccc(C)c3nc21", "Potency": "inactive"}, {"smiles": "CC1CCc2c(sc3ncn(CC(=O)N4CCCCC4)c(=O)c23)C1", "note": "(stereo not given)", "Potency": "inactive"}, {"smiles": "COc1ccc(C(=O)/C=C/c2cn(CC(O)CN(CC(C)C)CC(C)C)c3ccccc23)cc1", "note": "(stereo not given)", "Potency": "inactive"}, {"smiles": "O=S(=O)(c1ccccc1)N1CCCN(S(=O)(=O)c2ccccc2)CC1", "Potency": "inactive"}, {"smiles": "CC(=O)OCCCCCCCCCCC[N+]1(C)CCCCC1", "Potency": "inactive"}, {"smiles": "Cn1c(-c2c(N)n(-c3ccccc3)c3nc4ccccc4nc23)nc2ccccc21", "Potency": "inactive"}, {"smiles": "CC1CCN(Cc2cc(=O)oc3cc(O)c(Cl)cc23)CC1", "Potency": "inactive"}, {"smiles": "Cc1ccccc1N1CC(c2nc3ccccc3n2CCC2CCCCC2)CC1=O", "note": "(stereo not given)", "Potency": "35.5 µM (active)"}, {"smiles": "O=C(NC(c1ccc(Cl)cc1)c1cccnc1)C1CCN(CCOc2ccc(Cl)cc2Cl)CC1", "note": "(stereo not given)", "Potency": "39.8 µM (active)"}, {"smiles": "Cc1cccc(C(=O)N2CCC(=O)N([C@H](COCc3ccc(Cl)cc3)Cc3ccccc3)CC2)c1", "Potency": "39.8 µM (active)"}, {"smiles": "CCN(CC)c1ccc2cc(C(=O)Nc3ccccn3)c(=O)oc2c1", "Potency": "inactive"}, {"smiles": "CCO/C=C1/C(=O)N(c2ccccc2OC)C(=O)c2ccccc21", "Potency": "inactive"}, {"smiles": "C/N=C1\\C(=O)c2ccccc2C(O)=C1N(C(C)=O)c1ccc(Br)cc1", "Potency": "14.1 µM (active)"}, {"smiles": "COc1cccc(/C=C/C(=O)c2ccc(NC3=NCCCS3)cc2)c1", "Potency": "39.8 µM (active)"}, {"smiles": "Cc1ccc(C(=O)O)cc1N1C(=O)c2cccc3c([N+](=O)[O-])ccc(c23)C1=O", "Potency": "inactive"}, {"smiles": "Cc1ccc(NC(=O)c2cccc(Oc3ccc([N+](=O)[O-])cc3)c2)c(C(=O)O)c1", "Potency": "inactive"}, {"smiles": "CCCN(CC(=O)Nc1ccccc1C)C(=O)c1ccc(N2CCCC2=O)cc1", "Potency": "inactive"}, {"smiles": "CN(C)c1ccc(/C=N/NC(=O)c2ccccn2)cc1", "Potency": "inactive"}]}]}
